Records with an inconclusive call do not appear. A call without a number means that no potency is given here. Activity calls are given as the source filed them. Calls come from the whole dose curve; as a rule, active = well fitted activation curve with a large enough effect in the repeat runs; inconclusive = weak or mixed curves; inactive = flat fitted curve, though single readings scatter.
test: A CellTox Green Cytotoxicity Assay to monitor cytotoxicity in HEK293 cells - 8 hour (AID 1224884); details: CellTox Green fluorescence; series mostly up to 76.8 µM; note: nearly all actives have a fitted effect of over 35% in size
From the text: National Center for Advancing Translational Sciences [NCATS]
NIH Chemical Genomics Center [NCGC]
U.S. Environmental Protection Agency [EPA]
National Institutes of Environmental Health Sciences [NIEHS]
National Toxicology Program [NTP]
Cell-based models are critical for drug discovery. Determining the natural cytotoxic effects resulting from test compounds is an essential research activity. A CellTox Green Cytotoxicity Assay to monitor cytotoxicity in real time of continues cell culture during 40 hours of the compound treatment was used to screen Tox21 10K library compounds in Hek293 cells. CellTox Green Cytotoxicity Assay is a nonlytic, homogeneous, biofluorescent method to measure cytotoxicity in cell culture after experimental manipulation. The assay system uses a proprietary asymmetric cyanine dye that is excluded from viable cells but preferentially stains the dead cell's DNA. […] Viable cells produce no appreciable increases in fluorescence. Therefore, the fluorescence signal produced by the binding interaction with dead cell DNA is proportional to cytotoxicity.
The mixture of Hek293 cell suspension and reagents were dispensed at 600cells/6 ul/well in 1536-well tissue culture treated black solid bottom plates using a Multidrop dispenser. After the assay plates were incubated at a 37 C/5% CO2 incubator for 5 hours, 23 nL of compounds dissolved in DMSO, positive and negative controls was transferred to the assay plate by a pintool work station. The plates were incubated at 37 C for 40 hours. The fluorescence intensity were measured at 0h, 8h, 16h, 24h, 32h and 40h time points using ViewLux plate reader during compound treatment.
Potency is the fitted concentration of half-maximal effect.

SMILES	Potency
CC(C)COP(=O)(OCC(C)C)OCC(C)C	inactive
N#CC(O)c1ccccc1 (stereo not given)	inactive
CNC(=O)N(C)c1nc2ccccc2s1	inactive
N#CC(Cl)(Cl)Cl	inactive
CN1CCC(O)(c2ccc(F)cc2)C(C(=O)c2ccc(F)cc2)C1 (stereo not given)	inactive
CCC/C(=N\OCC)C1=C(O)CC(CC(C)SCC)CC1=O (stereo not given)	inactive
CCS(=O)(=O)C(C)(C)S(=O)(=O)CC	inactive
COc1cc(OC)nc(NC(=O)NS(=O)(=O)c2ncccc2C(=O)N(C)C)n1	inactive
COP(N)(=S)Oc1ccccc1C(=O)OC(C)C (stereo not given)	inactive
CCOP(=S)(OCC)Oc1cc(-c2ccccc2)on1	inactive
N#CCCC#N	inactive
C=C(C)CN(CC)c1c([N+](=O)[O-])cc(C(F)(F)F)cc1[N+](=O)[O-]	inactive
O=S(=O)(O)C(F)(F)C(F)(F)C(F)(F)C(F)(F)C(F)(F)C(F)(F)F	inactive
COC(=O)COc1ccc(Cl)cc1Cl	inactive
O=NN1CCCCC1	inactive
CC1=NNC(=O)N(/N=C/c2cccnc2)C1	inactive
CN(N=O)C(N)=O	inactive
Cc1nnc2n1-c1sc(CCC(=O)N3CCOCC3)cc1C(c1ccccc1Cl)=NC2	inactive
CCOc1nc(C(Cl)(Cl)Cl)ns1	inactive
Nc1cc2c3c(c1)C(c1ccccc1)=N[C@@H](NC(=O)c1cccnc1)C(=O)N3CC2	inactive

SMILES	Potency
O=NN1CCN(N=O)CC1	inactive
CC1(C)C(=O)NC(=O)NC1=O	49 µM (active)
Nc1ccccc1Cl	inactive
CC(C(=O)c1ccccc1)N(C)C (stereo not given)	inactive
COP(=S)(OC)Oc1c(Cl)cc(C)cc1Cl	inactive
O=C(CCCN1CCC(n2c(=O)[nH]c3ccccc32)CC1)c1ccc(F)cc1	inactive
CC(CC(C#N)(c1ccccc1)c1ccccc1)N(C)C (stereo not given)	inactive
Cc1ccccc1CO[C@@H]1C[C@@]2(C(C)C)CC[C@]1(C)O2	inactive
ClC(Cl)(Cl)C(Cl)(Cl)Cl	inactive
CN/C(=N\[N+](=O)[O-])NCC1CCOC1 (stereo not given)	inactive
CNC(=O)Oc1c(C(C)(C)C)cc(C)cc1C(C)(C)C	inactive
C#CCN1C(=O)COc2cc(F)c(N3C(=O)C4=C(CCCC4)C3=O)cc21	inactive
CC(Oc1ccc(Oc2ncc(C(F)(F)F)cc2Cl)cc1)C(=O)O (stereo not given)	inactive
c1cc2c(c(N3CCNCC3)c1)OCCO2	inactive
CCSC(=O)N(CC)C1CCCCC1	inactive
Cc1cc(C)nc(Nc2ccccc2)n1	inactive
CC(C=O)Cc1ccc2c(c1)OCO2 (stereo not given)	inactive
COc1cc(OC)nc(NC(=O)NS(=O)(=O)c2ncccc2OCC(F)(F)F)n1	inactive
O=[N+]([O-])c1cccc2cccnc12	inactive
NC1=NC(=O)C(c2ccccc2)O1 (stereo not given)	inactive

— PubChem BioAssay (Tox21)
